Measured values reported in PubChem BioAssay AID651871 (Sanford-Burnham Center for Chemical Genomics, 2012).
Values joined by “and” are separate entries in the source; they are usually repeats but may differ in a detail not shown here. Identical values can stand only once.

Each molecule was assayed on HL-1 (assay: cardiomyocyte survival under oxidative or metabolic stress – cell-based, panel, H9c2 and HL-1, ATP luminescence, set 2, SAR follow-up (AID 651871;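 note: cells exposed to stressor for 2 h before ATP readout; reference of the scale not given here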)). Details: H9c2/HL-1 cardiomyocytes, 2-deoxyglucose stress, with 2-deoxyglucose, run 2, at 79 µM (top of the series).
For `COc1ccc2nc(-c3cc(OC)c(OC)c(OC)c3)cc(C(=O)NCC(=O)Nc3ccc(C(C)=O)cc3)c2c1`, the activity (protection/inhibition) was 54.8%. `CCOC(=O)c1cccc(NC(=O)CNC(=O)c2cc(-c3cc(OC)c(OC)c(OC)c3)nc3ccccc23)c1` gave an activity (protection/inhibition) of 75.9%. With `COc1ccc2c(c1OC)C(=O)N1c3ccccc3C(=O)N(Cc3cccc(Cl)c3Cl)C21` (stereo not drawn) the activity (protection/inhibition) was 27.7% and -9.62%.
